Compound activity (PubChem BioAssay)
Compounds with a hit are over-represented: about 17% of the library has one in this group of screens.
DT40 TDP1 CPT = growth inhibition of DT40 Tdp1-/-;hTDP1 cells with camptothecin (screen for TDP1 inhibitors); chicken DT40 Tdp1-/-;hTDP1 cells + 20 nM CPT, ATP luminescence, 48 h; Potency, µM (series often up to 46.2 µM), hits mostly inhibitors; 12% of 420,000 active; note: nearly all actives have a fitted effect of over 55% in size
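Chicken DT40 Tdp1-/- cells complemented with human TDP1, 400 cells/well, exposed to compounds plus 20 nM camptothecin for at least 48 h at 37 C; viability read as ATP content by CellTiter-Glo luminescence.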
HT1080 IDH1KD tx = HT-1080 IDH1 knockdown cell toxicity (counter line) | HT-1080 IDH1 knockdown viability, ATP luminescence, 48 h | Potency, µM (titrated, usually from 46.1 µM), hits mostly cytotoxic | 2% of 360,000 active | AID 686971
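After a 2 h attachment period, IDH1KD HT-1080 cells took pin-transferred compound for 48 h at 37 °C; ATP-based luminescence after 10 min room-temperature reagent incubation reported viability.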
HepG2 viability = kills HepG2 cells in TGF-b inhibitor counter-screen; 0.76% of 410,000 active; HepG2 CAGA-GFP viability, ATP luminescence, 18 h; Potency, µM (titrated, usually from 46.1 µM), usual class: cytotoxic; AID 588856
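HepG2 CAGA-GFP cells (1000/well, DMEM with 1% FBS) received compound, then TGF-beta at 500 pg/mL final, and were incubated 18 hours at 37 degrees C. Viability was read by CellTiter-Glo luminescence. Media-only wells were set as complete cell-killing and DMSO as no toxicity.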
DT40 TDP1 no CPT = qHTS for Inhibitors of human tyrosyl-DNA phosphodiesterase 1 (TDP1): qHTS in cells in absence of CPT; DT40 Tdp1-/- hTDP1 cells, no CPT, ATP luminescence, 48 h; Potency, µM (top dose mostly 46.2 µM), most hits filed as inhibitors; 15% of 420,000 active; note: nearly all actives have a fitted effect of over 55% in size
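Stably hTDP1-transfected Tdp1-null chicken DT40 cells were treated with library compounds minus camptothecin and grown for at least 48 hr at 37 °C, after which cellular ATP was quantified by luminescence.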
TGFb inhibitor = TGF-b pathway inhibition. Potency, µM (doses to about 46.1 µM), most hits filed as inhibitors. HepG2 CAGA-GFP TGF-b/SMAD3 reporter, GFP fluorescence, 18 h; TGF-beta stimulated, 500 pg/mL final. 1.2% of 410,000 active; note: nearly all actives have a fitted effect of over 65% in size
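HEPG2 CAGA-GFP cells (1000/well, DMEM with 1% FBS) were pre-incubated 2 h at 37 degrees C, given compound by pin tool, then stimulated with TGF-beta at 500 pg/mL final for 18 h before per-cell GFP fluorescence imaging.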
HT1080-NT tox = kills 2HG-producing HT-1080-NT fibrosarcoma cells. HT-1080-NT fibrosarcoma viability, CellTiter-Glo ATP luminescence, 48 h. Potency, µM (titrated, usually from 46.1 µM), most hits filed as cytotoxic. 1.6% of 360,000 active;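 note: NT is the 2HG producing partner of a matched IDH1 knockdown line; nearly all actives have a fitted effect of over 55% in size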
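750 cells/well, RPMI + 5% FBS; 2 h settle, compound pin-transfer, 48 h at 37 degrees C. CellTiter-Glo 10 min RT, luminescence. Normalized to DMSO and media-only wells.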
A number is an active result; n = inactive; u = inconclusive; x = no result shown; [ ] = dose if it differs, or a comment. Calls come from the whole dose curve; as a rule, active = well fitted curve in the direction sought with a large enough effect; inconclusive = small, poorly fitted or top-dose-only effect, or another doubt; inactive = no such curve, though single readings can be large; an effect the other way counts as inactive or inconclusive.

SMILES | DT40 TDP1 CPT | HT1080 IDH1KD tx | HepG2 viability | DT40 TDP1 no CPT | TGFb inhibitor | HT1080-NT tox
CCCNC(=O)C1(C)CCN(CCOc2ccc(Cl)cc2)C1 (centres undefined) | n | n | n | n | n | n
CC(C)CNC(=S)N1CCC(C(=O)c2ccc3c(c2)OCCO3)CC1 | u | n | n | 23.1µM | n | n
CCOC(=O)c1ccc(N2C(=O)c3[nH]nc(-c4ccc(C)cc4)c3C2c2cccs2)cc1 (centres undefined) | 16µM | x | n | 16µM | u | x
Cc1ccc(C(=O)N2CCN(S(=O)(=O)c3ccc(C)cc3)CC2)cc1 | n | n | n | n | n | n
COc1cccc(NC(=O)N(Cc2cn(C)c3ccccc23)C2CCCCC2)c1 | 4.1µM | x | n | 7.3µM | u | x
S=c1[nH]c(-c2ccccc2)cn1/N=C/c1ccc(Br)cc1 | 3.7µM | n | n | 4.6µM | n | n
CCC1CCCCN1S(=O)(=O)c1ccc(-n2cnnn2)c(C)c1 (centres undefined) | n | n | n | n | n | n
Nc1c(Cl)cc(N=Nc2ccccc2)cc1Cl | u | u | n | 13µM | u | u
COc1ccc(Cl)cc1NC(=O)CN(C)C(=O)CCC(=O)c1cc(C)sc1C | u | n | n | n | n | n
COc1ccc(/C=C/CN2CCC(C(=O)NC(c3ccc(F)cc3)c3ccc4ccccc4n3)CC2)cc1 (centres undefined) | 18µM | 10µM | n | 21µM | u | 16µM
Cc1ccc(-c2nc(Nc3ccc(N4CCOCC4)cc3)c3ccccc3n2)cc1 | u | 21µM | n | 23µM | u | 18µM
CCNC(=S)Nc1scc(-c2ccccc2)c1C(=O)OCC | u | n | n | 23µM | u | n
O=C(/C=C/c1cccnc1)c1ccc(O)cc1 | u | u | n | 15µM | u | u
O=C1N/C(=N\N=C\c2ccccn2)SC1Cc1cccc(SC(F)F)c1 (centres undefined) | 7.31µM | u | n | 5.8µM | u | n
Cc1oc2c(CN(C)C)c(O)ccc2c(=O)c1-c1cscn1 | n | n[9.24 µM] | n | n | n | n
COc1ccc(NS(=O)(=O)c2cc(-c3nnnn3C)ccc2OC)cc1 | n | n | n | n | n | n
COc1cccc(N2CCN(C(=O)c3cnn(C(C)(C)C)c3C3CCN(C(=O)OC(C)(C)C)CC3)CC2)c1 | u | x | n | u | n | x
O=C(Nc1ccccc1N1CCCC1)c1ccc([N+](=O)[O-])o1 | 23µM | u | n | u | 25µM | u
CCC1CCCCN1CCCNC(=O)c1ccc2c(c1)N(Cc1ccc(F)cc1)C(=O)c1ccccc1S2=O (centres undefined) | u | 23µM | n | u | u | 21µM
CC(C)(C)OC(=O)n1cccc1/C=C1\c2ccccc2C(=O)N1c1ccccc1 | 21µM | n | n | u | n | n
COc1cccc(OCC(=O)N(C)Cc2nc(-c3cccc(C)c3)no2)c1 | n | n | n | n | n | n
COc1ccc(CCNC(=O)CCC(=O)N2CC(C)Oc3ccccc32)cc1OC (centres undefined) | n | n | n | u | n | n
O=[N+]([O-])c1cc(S(=O)(=O)Nc2ccccc2)ccc1Nc1ccccc1 | u | n | n | 15µM | u | 7.3µM
COc1ccc(CNC(=O)C2=CC(c3cccc(OC)c3)=NS(=O)(=O)N2C)cc1 | n | x | n | n | n | x
Cc1ccc(NC(=O)c2noc3c2CCc2ccccc2-3)cc1 | n | n | n | n | n | n
Cc1cc(=O)n2nc(N3CCCC3C(=O)Nc3cccc(F)c3)sc2n1 (centres undefined) | n | n | n | n | n | n
CCN(CC(=O)Nc1ccc(OC)cc1)C(=O)CN1C(=O)NC(C)(c2ccc3ccccc3c2)C1=O (centres undefined) | u | n | n | u | n | n
CCOc1ccccc1NC(=O)Nc1ccc2c(c1)OCO2 | u | n | n | n | n | n
CCOC(=O)c1ccc2ncc(C(=O)OCC)c(NCc3ccco3)c2c1 | 14.6µM | u | n | 23.1µM | n | u
CC(C)N(Cc1ccccc1)C(=O)COC(=O)/C=C/c1cnc2ccccc2n1 | n | n | n | n | n | n
